Screening results: PubChem, National Center for Advancing Translational Sciences (NCATS)
The sample as a whole holds a higher share of hits than the screen did.
HTT aggregate = qHTS Multiplex Assay to Identify Dual Action Probes in a Cell Model of Huntington: Aggregate Formation (GFP); PC12 HttQ103-GFP aggregates, Acumen cytometry, 40 h; Potency, µM (highest dose often 46.1 µM), for the others: at the top dose activity change, negative = inhibition, most hits filed as inhibitors; 1.1% of 220,000 active; AID 1688, 2009; also: % is scaled to controls: 0 for no effect and ±100 for the full control effect; nearly all actives have a fitted effect of over 60% in size
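Huntingtin Q103 exon 1–GFP aggregates in induced PC12 cells (100 nM tebufenozide) were quantified by cytometry from lysates, with compounds dosed in titration.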
Epigenetic derep = Quantitative High-Throughput Screen for Regulators of Epigenetic Control | murine LDR cells, GFP reporter derepression, 30 h | Potency, µM (series often up to 53.9 µM), without a hit: at the highest dose GFP activation, hits mostly activators | 0.2% of 280,000 active; also: % of control where 0% means no effect; nearly all actives have a fitted effect of over 60% in size
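Murine LDR cells bearing a silenced CMV-driven GFP reporter were exposed to compound for 30 h at 37 C. After PBS washes, GFP-positive cells (20-120 um objects) counted by laser-scanning microplate cytometry.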
HTT ATP protect = qHTS Multiplex Assay to Identify Dual Action Probes in a Cell Model of Huntington: Cytoprotection (ATP). 0.14% of 230,000 active. AID 1471, 2008. PC12 HTT-Q103 induced, cytoprotection, ATP luminescence, 40 h. Potency, µM (highest dose often 56.4 µM), for the others: cytoprotection (ATP increase), actives largely listed as activators; also: % of control where 0% means no effect; nearly all actives have a fitted effect of over 45% in size
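Stable PC12 Q103-GFP cells in serum-supplemented, phenol red-free DMEM; induction by tebufenozide at 100 nM final; compound dose series; cell viability quantified luminescently from ATP.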
PINK1 expr mod = A Quantitative High throughput Screen to Identify Chemical Modulators of PINK1 Expression; PINK1 immunofluorescence, high-content cytometry, 24 h; Potency, µM (titrated, usually from 76.6 µM), for inactives: at the highest dose activation (PINK1 increase), actives largely listed as activators; 0.2% of 410,000 active; active = well fitted activation curve with a large enough effect; inconclusive = small, poorly fitted or top-dose-only effect; cell line not stated here; also: % of control where 0% means no effect; nearly all actives have a fitted effect of over 65% in size
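Stable cell line, 250 cells/well, 12 h attachment; compounds pinned at 5 concentrations, 24 h; CCCP control. Fixed with nuclear dye, primary antibodies 12 h at 10 degrees C, secondary plus cell stain; laser-scanning cytometer read.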
An asterisk follows results filed as active; ? = inconclusive; · = no result given; ! = repeats disagree; [ ] = remark or other dose. Unless noted, calls follow the shape of the dose curve; as a rule, active = well fitted curve in the direction sought with a large enough effect; inconclusive = small, poorly fitted or top-dose-only effect, or another doubt; inactive = no such curve, though single readings can be large; an effect the other way counts as inactive or inconclusive. Potency is read from the fitted curve at half-maximal effect.

SMILES	HTT aggregate	Epigenetic derep	HTT ATP protect	PINK1 expr mod
Cc1cccc(NC(=S)N(CCCN2CCOCC2)Cc2cn(C)c3ccccc23)c1	8.9µM*	-1%	-39%[10 µM]	-3%
CCOC(CN=c1nc(N(C)C)ss1)OCC	·	·	·	-6%
COc1ccc2cc3c(N)nn(C(=O)c4cccc(F)c4)c3nc2c1	1µM*	0%	-22%[10 µM]	0%
Cc1cc(-c2ccccc2)nc2cc(C(=O)N(Cc3ccccc3)Cc3ccccc3)nn12	13µM*	-1%	15%[10 µM]	-1%
O=C(Nc1ccc2c(c1)CCC2)C1CCCN(c2ncccn2)C1 (centres undefined)	9%	2%	-22%[10 µM]	2%[38.3 µM]
CCN(CC)c1ccc2nc3c(=O)n(C)c(=O)n(C)c3nc2c1	·	13µM*	·	0%
Oc1ccccc1C1CC(c2cccs2)=NC(c2cccc(Br)c2)N1 (centres undefined)	11µM*	4%	-47%	0%
O=C(Nc1nnc(C2CC2)o1)c1ccc(S(=O)(=O)N2CCCc3ccccc32)cc1	11µM*	0%	-17%	3%
CCOC(=O)[C@H](CCc1ccccc1)N[C@@H](C)C(=O)N1CCC[C@@H]1C(=O)O	·	·	·	0%
CC(C)(C)N1C(=O)[C@@H]2[C@H]3C(=CC[C@H]2C1=O)C(=O)[C@H]1O[C@H]1[C@H]3O	·	1%[10.1 µM]	5.6µM*	·
O=c1c(O)c(-c2cccs2)oc2ccc(Cl)cc12	14µM*	0%	23%	0%
O=C(COc1ccc(S(=O)(=O)NC2CCCCC2)cc1)N1CCN(c2cccc(Cl)c2)CC1	16µM*	0%	-22%	-3%[38.3 µM]
Cc1ccc(C(=O)C[n+]2cc(-c3ccc(C)cc3)n3c2CCCCC3)cc1	0.89µM*	5%	-76%	?
O=c1c(-c2ccccc2)c1-c1ccccc1	14µM*	-1%	11µM*	·
CCN(CC)c1nc2ccccc2c(N)c1-c1ccccc1	11µM*	-2%	-5%	?
Cc1cc(C(=O)N/N=C/c2cc([N+](=O)[O-])ccc2O)c2ccccc2n1	7.1µM*	1%	32%[10 µM]	-1%
CC1CN(C(=O)CSc2nnc(-c3ccc(Cl)cc3)n2C)CC(C)O1 (centres undefined)	6%	0%	-3%	·
Cc1ccc(Cn2c(SCc3ccc(C(=O)NCCc4ccccc4)cc3)nc3ccncc32)cc1	·	0%	·	2%
C/C(=N\NC(=O)CSCc1ccc([N+](=O)[O-])cc1)c1ccccc1	-9%	-6%	-6%	0%
CCc1nnc(NS(=O)(=O)c2ccc(NC(=O)c3ccc(Cl)cc3)cc2)s1	12%	1%	-13%	0%
O=[N+]([O-])c1ccc(-c2nc3ccc([N+](=O)[O-])cc3[nH]2)cc1	18µM*	-1%	-94%	?
CC1Cc2ccccc2N1C(=O)CSC1=NCCS1 (centres undefined)	-3%	-3%	18%[10 µM]	11µM*
Cc1nn(-c2ccccc2)c(N2CCCC2)c1/C=N/NC(=O)c1cc2ccccc2cc1O	-7%	-1%	-17%[10 µM]	16µM*
O=C(N/N=C/c1cc([N+](=O)[O-])ccc1O)c1c[nH]c2ccccc12	0%[9.22 µM]	3%	3%[10 µM]	35µM*
COc1ccc(N(C(=O)c2snc(C(N)=O)c2N)C(C(=O)NCc2ccccc2)c2ccc(F)cc2)c(OC)c1 (centres undefined)	·	·	·	7%
SMILES	HTT aggregate	Epigenetic derep	HTT ATP protect	PINK1 expr mod
CCOc1cccc2cc(C(=O)NCc3cccnc3)c(=O)oc12	0%	1%	-5%[0.074 µM]	11µM*
C=CCOCCN(C)C1=NS(=O)(=O)c2cc([N+](=O)[O-])ccc21	-22%	0%	-68%	7%
N#Cc1nc(-c2ccc(OCc3ccccc3)cc2)oc1NCc1cccnc1	13µM*	-4%	-68%[0.074 µM]	4%
O=C1C2=CC[C@@H]3C(=O)N(c4ccc(F)cc4F)C(=O)[C@H]3[C@H]2[C@H](O)[C@H]2O[C@H]12	·	?	3.2µM*	·
Cc1ccc(C2=CC(c3ccc(N(C)C)cc3)n3nnnc3N2)cc1 (centres undefined)	10µM*	19%	-22%	7%
COc1ccc(N=c2oc3c(OC)cccc3cc2C(=O)NCc2ccco2)cc1OC	?	13µM*	-50%[10 µM]	?
Cc1ccsc1C(=CCCN1CCC[C@@H](C(=O)O)C1)c1sccc1C	23%	·	1%	0%
CC(=C/c1ccccc1)/C=N/n1c(-c2ccncc2)n[nH]c1=S	2µM*	-1%	-44%	1%
Nc1c(C(=O)Nc2cccc(Cl)c2Cl)sc2nc(-c3cccnc3)ccc12	-8%	6%	24%[10 µM]	12%
Cc1ccc2cc3c(N)c(C(=O)Nc4c(C)[nH]c(=O)[nH]c4=O)sc3nc2c1	?	?	6%[10 µM]	32µM*
Cc1ccc(C2=NN(S(C)(=O)=O)C(c3cccs3)C2)cc1 (centres undefined)	-7%	1%	-19%	-2%
CN(C)C(=O)c1ccc(-c2cncnc2-n2ccnc2)cc1	·	·	-7%	1%
Cc1nc2c(-c3ccc(Cl)cc3)c(C)[nH]n2c(=O)c1Cc1ccccc1	10µM*	0%	-123%	35µM*
Cc1ccc(OCC(=O)N(C)CC(=O)Nc2ccc(F)c(F)c2F)cc1	·	·	·	-1%
CC(C)(C)C(=O)NC(=S)NNC(=O)c1sc2ccccc2c1Cl	10µM*	-2%	-27%[10 µM]	-5%
COc1ccc2cc3c(N)nn(C(=O)Cc4ccc(Cl)cc4)c3nc2c1	7.9µM*	3%	15%	0%
CCn1cc(CNC(=O)c2ccc(Cl)c([N+](=O)[O-])c2)c(C)n1	-16%	-1%	-16%[10 µM]	-1%
COc1ccc(CCN2C(=O)C3C4C=CC(C3C2=O)C2C(=O)N(CCc3ccc(OC)c(OC)c3)C(=O)C42)cc1OC (centres undefined)	10µM*	1%	-57%[10 µM]	5%[38.3 µM]
O=C(O)c1cc2c([nH]c1=O)CCCC2	-18%	0%	6%	-1%
COc1ccc(C(=O)NCc2c(C)oc(C)c2C(=O)O)cc1	·	·	·	-1%
CCOC(=O)c1c(C)oc2ccc(OC(=O)COc3c(F)c(F)c(F)c(F)c3F)cc12	13µM*	1%	·	-1%
N#C/C(=C\c1ccc(C(=O)O)cc1)c1nc2sc3c(c2c(=O)[nH]1)CCCC3	-9%[9.22 µM]	1%	-7%[10 µM]	32µM*
Nc1ccc(-c2nc3ccc([N+](=O)[O-])cc3[nH]2)cc1	4%	-1%	-53%[10 µM]	2%
Cc1cc(OCC(=O)NC2CCCCC2)ccc1Cl	-14%	2%	-3%[10 µM]	6%
Nc1cc(Nc2ccccc2)c2nonc2c1[N+](=O)[O-]	·	·	·	45µM*
O=C(NNC(=S)NC1CCCCC1)c1ccccc1O	10µM*	-3%	-82%	5%
CN1/C(=C\C=N\NC(=O)c2cccnc2)C(C)(C)c2ccccc21	6.3µM*	?	-31%	2%
